Test results taken from the supplement of paper PMC11732987, “Enantioselective OTUD7B fragment discovery through chemoproteomics screening and high-throughput optimisation” (Communications Chemistry, 2025).

How the values were obtained:
Test in all cases: log2 ratio of Biotin-Ahx-Ub-VS probe labelling (fragment/DMSO); higher = less target engagement (more negative = stronger competition), active = hit call of the paper (q ≤ 0.05, log2 ratio ≤ -1)
Conditions in all cases: compound concentration: 200 uM; treatment time: 3 h
USP19 = biological target: T1, USP19 (UniProt O94966)
T1 sequence (whole entry): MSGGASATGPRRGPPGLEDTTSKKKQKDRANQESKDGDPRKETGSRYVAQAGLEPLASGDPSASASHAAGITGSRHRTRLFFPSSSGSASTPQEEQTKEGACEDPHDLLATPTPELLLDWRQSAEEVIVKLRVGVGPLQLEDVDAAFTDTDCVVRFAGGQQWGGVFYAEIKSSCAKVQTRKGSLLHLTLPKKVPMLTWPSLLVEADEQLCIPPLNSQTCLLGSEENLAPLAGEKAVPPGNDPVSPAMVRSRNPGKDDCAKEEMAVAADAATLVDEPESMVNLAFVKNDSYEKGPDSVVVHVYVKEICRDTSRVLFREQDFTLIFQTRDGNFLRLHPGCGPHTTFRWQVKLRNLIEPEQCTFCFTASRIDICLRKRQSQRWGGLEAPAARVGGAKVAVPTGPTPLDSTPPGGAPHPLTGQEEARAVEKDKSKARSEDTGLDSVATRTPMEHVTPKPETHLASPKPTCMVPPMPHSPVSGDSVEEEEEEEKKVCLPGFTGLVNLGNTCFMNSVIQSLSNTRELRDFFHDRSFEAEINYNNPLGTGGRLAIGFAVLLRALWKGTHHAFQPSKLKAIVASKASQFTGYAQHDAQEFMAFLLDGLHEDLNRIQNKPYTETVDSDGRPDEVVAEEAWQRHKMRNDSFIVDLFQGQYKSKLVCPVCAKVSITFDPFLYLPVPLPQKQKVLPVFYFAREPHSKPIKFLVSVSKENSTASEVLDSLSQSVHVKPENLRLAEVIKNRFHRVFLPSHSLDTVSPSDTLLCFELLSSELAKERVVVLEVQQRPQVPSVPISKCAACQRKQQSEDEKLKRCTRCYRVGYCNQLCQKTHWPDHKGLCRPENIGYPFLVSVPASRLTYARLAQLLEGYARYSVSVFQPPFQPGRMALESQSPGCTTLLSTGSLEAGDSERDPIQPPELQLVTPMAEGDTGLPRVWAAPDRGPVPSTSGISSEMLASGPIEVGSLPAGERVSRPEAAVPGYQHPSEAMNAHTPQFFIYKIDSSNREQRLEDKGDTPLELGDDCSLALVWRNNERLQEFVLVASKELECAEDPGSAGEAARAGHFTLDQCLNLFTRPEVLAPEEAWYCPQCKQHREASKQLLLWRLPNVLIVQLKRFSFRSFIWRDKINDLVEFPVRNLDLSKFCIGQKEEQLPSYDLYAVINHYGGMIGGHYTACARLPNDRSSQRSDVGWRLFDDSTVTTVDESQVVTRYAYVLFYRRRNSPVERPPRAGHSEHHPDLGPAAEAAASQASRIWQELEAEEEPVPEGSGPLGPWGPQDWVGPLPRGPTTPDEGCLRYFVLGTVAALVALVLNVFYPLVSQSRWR
In short: (§1)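 Each value is an average log2 ratio of fragment to vehicle, tested by unpaired t-test. The underlying Spectronaut label-free quantities were global-median-normalised, and only proteins with ≥2 unique peptides were included. Triplicate HEK293T lysate samples (495 µg) were exposed to fragment at 200 µM or vehicle for 3 h, then to Biotin-Ahx-Ub-VS at 0.5 µM final for 1 h, before NeutrAvidin enrichment of labelled DUBs, LysC and trypsin digestion, and diaPASEF LC-MS/MS.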

USP22 = biological target: T2, USP22 (UniProt Q9UPT9)
T2 sequence (whole entry): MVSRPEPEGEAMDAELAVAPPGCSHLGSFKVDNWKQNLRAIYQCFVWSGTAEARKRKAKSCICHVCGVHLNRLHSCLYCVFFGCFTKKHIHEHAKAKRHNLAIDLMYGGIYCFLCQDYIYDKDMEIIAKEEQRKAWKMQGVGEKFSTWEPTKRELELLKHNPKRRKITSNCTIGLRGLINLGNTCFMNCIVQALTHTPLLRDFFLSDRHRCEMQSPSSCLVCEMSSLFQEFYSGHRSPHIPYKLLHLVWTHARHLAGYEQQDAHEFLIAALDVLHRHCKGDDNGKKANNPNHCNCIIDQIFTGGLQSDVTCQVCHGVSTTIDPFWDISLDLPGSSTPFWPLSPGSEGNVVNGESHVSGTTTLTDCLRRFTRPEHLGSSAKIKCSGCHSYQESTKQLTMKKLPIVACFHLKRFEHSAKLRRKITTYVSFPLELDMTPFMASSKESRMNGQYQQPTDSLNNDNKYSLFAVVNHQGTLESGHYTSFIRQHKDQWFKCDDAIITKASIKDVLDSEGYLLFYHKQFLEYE
In short: as §1

USP24 = USP24 (UniProt Q9UPU5)
In short: as §1

USP25 = biological target: T3, USP25 (UniProt Q9UHP3)
T3 sequence (whole entry): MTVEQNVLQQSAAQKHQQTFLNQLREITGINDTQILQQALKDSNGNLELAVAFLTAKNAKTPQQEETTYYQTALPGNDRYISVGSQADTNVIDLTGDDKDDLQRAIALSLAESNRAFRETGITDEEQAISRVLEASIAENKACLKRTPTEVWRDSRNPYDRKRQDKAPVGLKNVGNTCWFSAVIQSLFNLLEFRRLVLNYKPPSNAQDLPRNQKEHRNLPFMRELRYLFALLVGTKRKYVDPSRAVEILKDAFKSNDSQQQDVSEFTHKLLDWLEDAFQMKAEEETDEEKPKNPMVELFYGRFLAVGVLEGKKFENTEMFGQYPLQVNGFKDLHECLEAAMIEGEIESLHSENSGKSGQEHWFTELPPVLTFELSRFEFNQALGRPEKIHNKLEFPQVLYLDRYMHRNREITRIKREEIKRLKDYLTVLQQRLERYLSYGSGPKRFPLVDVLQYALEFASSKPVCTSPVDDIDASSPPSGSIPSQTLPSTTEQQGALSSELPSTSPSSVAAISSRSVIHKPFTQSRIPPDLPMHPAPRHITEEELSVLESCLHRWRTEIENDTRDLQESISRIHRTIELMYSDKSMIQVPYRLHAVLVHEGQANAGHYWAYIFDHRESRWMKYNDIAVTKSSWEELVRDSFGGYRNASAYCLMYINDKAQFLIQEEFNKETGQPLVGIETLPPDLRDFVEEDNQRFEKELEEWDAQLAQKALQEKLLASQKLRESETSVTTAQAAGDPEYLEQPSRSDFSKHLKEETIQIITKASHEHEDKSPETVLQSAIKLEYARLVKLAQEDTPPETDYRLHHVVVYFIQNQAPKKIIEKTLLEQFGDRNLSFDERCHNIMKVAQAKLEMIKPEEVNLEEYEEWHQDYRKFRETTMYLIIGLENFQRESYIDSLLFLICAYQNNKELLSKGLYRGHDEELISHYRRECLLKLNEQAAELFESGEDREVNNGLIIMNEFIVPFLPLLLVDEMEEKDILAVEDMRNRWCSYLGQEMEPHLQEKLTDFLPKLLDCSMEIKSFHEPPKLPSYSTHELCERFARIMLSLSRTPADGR
In short: as §1

USP28 = biological target: T4, USP28 (UniProt Q96RU2)
T4 sequence (whole entry): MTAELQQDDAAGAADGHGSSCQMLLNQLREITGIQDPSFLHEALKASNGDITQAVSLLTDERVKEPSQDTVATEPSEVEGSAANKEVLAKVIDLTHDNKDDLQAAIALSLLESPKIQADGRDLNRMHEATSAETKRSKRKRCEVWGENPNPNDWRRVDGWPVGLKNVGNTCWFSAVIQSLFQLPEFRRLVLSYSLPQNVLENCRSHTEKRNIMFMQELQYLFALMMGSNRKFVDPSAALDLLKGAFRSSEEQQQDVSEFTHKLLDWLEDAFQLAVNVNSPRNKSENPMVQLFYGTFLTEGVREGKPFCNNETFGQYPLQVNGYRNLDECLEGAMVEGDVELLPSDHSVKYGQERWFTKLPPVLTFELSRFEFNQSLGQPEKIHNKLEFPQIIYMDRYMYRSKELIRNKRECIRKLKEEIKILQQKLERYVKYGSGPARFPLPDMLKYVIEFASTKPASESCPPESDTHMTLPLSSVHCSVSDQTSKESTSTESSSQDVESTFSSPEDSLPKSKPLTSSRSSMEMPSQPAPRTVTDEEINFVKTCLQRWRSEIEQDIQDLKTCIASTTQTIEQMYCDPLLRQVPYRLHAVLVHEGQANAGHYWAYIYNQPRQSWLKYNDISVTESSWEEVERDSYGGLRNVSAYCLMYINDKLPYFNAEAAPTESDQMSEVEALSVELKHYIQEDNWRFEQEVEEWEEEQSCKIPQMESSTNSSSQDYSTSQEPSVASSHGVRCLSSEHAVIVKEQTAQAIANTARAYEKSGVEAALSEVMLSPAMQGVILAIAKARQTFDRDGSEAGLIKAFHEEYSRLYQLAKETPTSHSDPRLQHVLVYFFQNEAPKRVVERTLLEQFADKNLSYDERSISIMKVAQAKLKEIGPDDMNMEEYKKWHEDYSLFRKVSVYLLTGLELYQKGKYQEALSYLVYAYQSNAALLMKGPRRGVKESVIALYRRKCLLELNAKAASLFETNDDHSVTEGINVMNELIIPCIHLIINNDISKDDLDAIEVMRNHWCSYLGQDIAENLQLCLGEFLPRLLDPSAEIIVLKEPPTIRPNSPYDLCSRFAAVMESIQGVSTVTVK
In short: as §1

Measured: log2 ratio of Biotin-Ahx-Ub-VS probe labelling

Sequence of USP24 (Q9UPU5 whole entry): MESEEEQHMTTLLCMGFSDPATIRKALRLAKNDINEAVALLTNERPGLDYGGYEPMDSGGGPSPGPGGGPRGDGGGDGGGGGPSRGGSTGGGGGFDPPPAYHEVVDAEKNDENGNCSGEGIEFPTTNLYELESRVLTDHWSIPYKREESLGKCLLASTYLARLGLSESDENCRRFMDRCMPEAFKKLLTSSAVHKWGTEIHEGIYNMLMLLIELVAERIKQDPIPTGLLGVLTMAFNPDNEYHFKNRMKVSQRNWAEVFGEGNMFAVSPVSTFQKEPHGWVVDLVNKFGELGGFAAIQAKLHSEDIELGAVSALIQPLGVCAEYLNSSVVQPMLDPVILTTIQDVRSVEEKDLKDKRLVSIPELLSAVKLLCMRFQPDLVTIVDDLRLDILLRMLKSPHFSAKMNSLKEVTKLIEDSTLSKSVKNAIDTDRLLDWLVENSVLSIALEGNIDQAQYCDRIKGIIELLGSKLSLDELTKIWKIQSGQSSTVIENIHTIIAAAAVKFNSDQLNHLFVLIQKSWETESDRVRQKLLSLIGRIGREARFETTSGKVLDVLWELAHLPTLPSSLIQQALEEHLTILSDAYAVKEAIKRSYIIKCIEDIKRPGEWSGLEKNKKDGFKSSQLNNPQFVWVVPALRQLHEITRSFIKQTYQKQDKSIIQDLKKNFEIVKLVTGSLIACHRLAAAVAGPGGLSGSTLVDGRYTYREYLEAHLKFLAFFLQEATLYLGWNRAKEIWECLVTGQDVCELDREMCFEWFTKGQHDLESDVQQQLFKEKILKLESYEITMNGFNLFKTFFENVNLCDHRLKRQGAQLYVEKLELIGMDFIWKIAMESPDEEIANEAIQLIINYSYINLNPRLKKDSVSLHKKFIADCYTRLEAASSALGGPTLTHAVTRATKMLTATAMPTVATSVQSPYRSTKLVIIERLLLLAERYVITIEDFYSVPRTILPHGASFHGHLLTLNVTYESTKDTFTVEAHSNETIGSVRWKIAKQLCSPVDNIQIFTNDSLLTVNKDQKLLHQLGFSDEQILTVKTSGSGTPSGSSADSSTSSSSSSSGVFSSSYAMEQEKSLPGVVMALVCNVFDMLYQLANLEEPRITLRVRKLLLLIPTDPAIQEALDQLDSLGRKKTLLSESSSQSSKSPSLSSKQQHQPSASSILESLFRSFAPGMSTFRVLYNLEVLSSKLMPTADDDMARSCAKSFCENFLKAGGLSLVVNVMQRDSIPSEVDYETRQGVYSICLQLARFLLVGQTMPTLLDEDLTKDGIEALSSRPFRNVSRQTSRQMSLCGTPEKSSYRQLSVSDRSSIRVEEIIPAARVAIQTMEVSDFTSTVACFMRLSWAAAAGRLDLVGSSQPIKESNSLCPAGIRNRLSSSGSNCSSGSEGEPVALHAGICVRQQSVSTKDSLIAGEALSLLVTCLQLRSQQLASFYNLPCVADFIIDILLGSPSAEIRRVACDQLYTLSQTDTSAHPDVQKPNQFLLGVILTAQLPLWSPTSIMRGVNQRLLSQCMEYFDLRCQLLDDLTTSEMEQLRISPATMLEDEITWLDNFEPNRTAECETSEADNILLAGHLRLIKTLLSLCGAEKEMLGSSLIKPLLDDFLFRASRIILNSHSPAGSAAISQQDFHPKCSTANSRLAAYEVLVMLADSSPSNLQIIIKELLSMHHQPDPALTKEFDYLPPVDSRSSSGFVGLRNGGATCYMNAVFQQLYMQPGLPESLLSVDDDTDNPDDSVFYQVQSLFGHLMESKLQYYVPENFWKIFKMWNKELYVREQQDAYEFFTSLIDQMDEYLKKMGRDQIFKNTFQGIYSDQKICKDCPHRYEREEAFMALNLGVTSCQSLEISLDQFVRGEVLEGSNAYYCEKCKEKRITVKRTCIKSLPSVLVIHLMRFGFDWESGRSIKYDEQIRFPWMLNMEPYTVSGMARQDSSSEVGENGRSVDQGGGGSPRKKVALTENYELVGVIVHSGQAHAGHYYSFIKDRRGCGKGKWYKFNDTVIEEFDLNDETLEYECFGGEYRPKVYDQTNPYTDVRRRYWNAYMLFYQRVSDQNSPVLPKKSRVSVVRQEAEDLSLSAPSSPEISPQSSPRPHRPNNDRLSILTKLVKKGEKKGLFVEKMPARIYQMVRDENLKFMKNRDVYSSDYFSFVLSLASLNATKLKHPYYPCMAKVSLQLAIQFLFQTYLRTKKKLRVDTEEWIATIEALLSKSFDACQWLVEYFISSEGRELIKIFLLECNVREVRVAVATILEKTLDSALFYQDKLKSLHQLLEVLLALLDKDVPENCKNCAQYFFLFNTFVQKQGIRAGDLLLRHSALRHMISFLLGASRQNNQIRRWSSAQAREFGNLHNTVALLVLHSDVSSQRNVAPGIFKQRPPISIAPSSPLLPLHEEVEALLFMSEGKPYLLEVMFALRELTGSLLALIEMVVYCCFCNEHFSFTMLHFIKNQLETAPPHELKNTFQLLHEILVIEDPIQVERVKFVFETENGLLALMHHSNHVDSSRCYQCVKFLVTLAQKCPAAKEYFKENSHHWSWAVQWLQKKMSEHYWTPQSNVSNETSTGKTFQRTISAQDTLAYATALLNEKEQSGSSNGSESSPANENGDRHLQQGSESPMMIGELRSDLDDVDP

Cl.O=C(CCl)NCc1cc2c(nc1O)CCCC2
inactive: USP19 -0.0739 | USP22 -0.0357 | USP24 -0.254 | USP25 -0.59 | USP28 -0.576
